Source: the supplement of paper PMC12340641

Tests used:
[1] = target: IKZF1 (dCK*-IKZF1 fusion in HEK293FT) (UniProt Q13422); assay: inhibition of IKZF1 HTRF signal (DMSO = 0%, pomalidomide 10 uM = 100%); higher = lower IKZF1 protein level; conditions: compound concentration: 5 uM, overnight (~20 h)
In short: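 HEK293FT cells stably expressing a dCK*-IKZF1 fusion (2000/well, 384-well) were treated overnight at 37 °C with 5 μM compound in single wells. They were then lysed 30 min at room temperature, and lysate was incubated overnight with a commercial HTRF total-IKZF1 antibody kit. The time-resolved FRET ratio (665/620 nm) was background-subtracted. Percent inhibition of IKZF1 signal was normalised per plate to vehicle (0%) and a reference degrader (100%).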

HEK293FT dCK*-only = assay: relative growth in counter assay (no AraC = 100%, AraC + DMSO = 0%); higher = more growth rescue independent of IKZF1; conditions: compound concentration: 5 uM; AraC concentration: 0.3 uM; overnight pretreatment + 4 days AraC
In short: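 In 384-well plates, 300 HEK293FT cells per well expressing an engineered kinase construct alone got 5 μM compound 2 h after seeding. After overnight at 37 °C, 0.3 μM nucleoside suicide substrate plus medium was applied for 4 days. Counting of Hoechst 33342-stained nuclei by imaging on day 5 was normalised per plate, with 100% for no-substrate wells and 0% for substrate plus vehicle.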

HEK293FT dCK*-IKZF1 = assay: relative growth recovery (pomalidomide 10 uM = 100%, DMSO = 0%); higher = more growth rescue (IKZF1 fusion degradation); conditions: compound concentration: 5 uM; AraC concentration: 0.3 uM; overnight pretreatment + 4 days AraC
In short: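 HEK293FT cells stably expressing an engineered deoxycytidine kinase–IKZF1 fusion were seeded at 300 per well in 384-well plates and given 5 μM compound 2 h later. After overnight incubation at 37 °C, a nucleoside suicide substrate at 0.3 μM was added with medium for 4 days, and on day 5 Hoechst 33342-stained nuclei were counted by whole-well imaging. Growth recovery was normalised per plate between a reference degrader and vehicle, set to 100% and 0% respectively, and the values are means of duplicates run on different days.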

Chain of IKZF1 (dCK*-IKZF1 fusion in HEK293FT) (Q13422 whole entry, looked up, the tested form may be a part): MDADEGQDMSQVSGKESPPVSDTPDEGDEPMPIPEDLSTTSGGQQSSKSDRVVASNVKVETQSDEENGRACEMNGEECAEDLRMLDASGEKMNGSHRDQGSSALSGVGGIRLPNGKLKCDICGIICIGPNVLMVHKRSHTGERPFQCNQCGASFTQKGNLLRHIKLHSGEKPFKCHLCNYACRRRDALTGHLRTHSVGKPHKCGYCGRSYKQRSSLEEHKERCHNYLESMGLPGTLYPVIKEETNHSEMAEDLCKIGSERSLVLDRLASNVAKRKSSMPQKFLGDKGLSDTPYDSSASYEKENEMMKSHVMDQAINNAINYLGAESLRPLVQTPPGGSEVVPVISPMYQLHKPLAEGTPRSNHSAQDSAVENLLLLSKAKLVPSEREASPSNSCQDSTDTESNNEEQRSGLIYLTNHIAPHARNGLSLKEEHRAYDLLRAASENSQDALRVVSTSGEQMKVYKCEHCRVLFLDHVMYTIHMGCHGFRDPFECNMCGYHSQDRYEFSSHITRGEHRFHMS

SMILES: COc1ccc(/C=C/C(=O)/C=C(O)/C=C/c2ccc(OC)c(OC)c2)cc1OC [Dimethylcurcumin, ASC-J9]
- inhibition of IKZF1 HTRF signal [1]: -40.7%
- relative growth in counter assay (HEK293FT dCK*-only): -25.6%
- relative growth recovery (HEK293FT dCK*-IKZF1): -5.62%

SMILES: COc1ccc(CN2C(=O)C(=O)c3cc(OC(F)(F)F)ccc32)cc1
- inhibition of IKZF1 HTRF signal [1]: -14.2%
- relative growth in counter assay (HEK293FT dCK*-only): -33.6%
- relative growth recovery (HEK293FT dCK*-IKZF1): -11.5%

SMILES: O=C(OOC(=O)c1ccccc1)c1ccccc1
- inhibition of IKZF1 HTRF signal [1]: -35.6%
- relative growth in counter assay (HEK293FT dCK*-only): -0.7%
- relative growth recovery (HEK293FT dCK*-IKZF1): 1.32%

SMILES: COc1ccc(-c2ccc3c(N4CCOC[C@@H]4C)nc(N4CCOC[C@@H]4C)nc3n2)cc1CO
- inhibition of IKZF1 HTRF signal [1]: 50%
- relative growth in counter assay (HEK293FT dCK*-only): -33.9%
- relative growth recovery (HEK293FT dCK*-IKZF1): -13.8%

SMILES: COC1CCN(c2cccc(-c3cc(NC(C)=O)nc(-n4nc(C)cc4C)n3)n2)CC1
- inhibition of IKZF1 HTRF signal [1]: -25.1%
- relative growth in counter assay (HEK293FT dCK*-only): 7.56%
- relative growth recovery (HEK293FT dCK*-IKZF1): -1.86%

SMILES: O=[N+]([O-])c1ccc2nc(COCc3nc4ccc([N+](=O)[O-])cc4[nH]3)[nH]c2c1
- inhibition of IKZF1 HTRF signal [1]: -34.1%
- relative growth in counter assay (HEK293FT dCK*-only): -3.14%
- relative growth recovery (HEK293FT dCK*-IKZF1): 4.2%

SMILES: CCOc1ccc2nc3cc(N)ccc3c(N)c2c1
- inhibition of IKZF1 HTRF signal [1]: -16.3%
- relative growth in counter assay (HEK293FT dCK*-only): -23.6%
- relative growth recovery (HEK293FT dCK*-IKZF1): -6.36%

SMILES: Cc1cc(N2CCCCC2)nc2ccccc12
- inhibition of IKZF1 HTRF signal [1]: -32%
- relative growth in counter assay (HEK293FT dCK*-only): -2.77%
- relative growth recovery (HEK293FT dCK*-IKZF1): -1.01%

SMILES: O=C(/C=C/c1ccc(O)c(O)c1)OCCc1ccccc1 [caffeic-acid-phenethyl-ester]
- inhibition of IKZF1 HTRF signal [1]: -31.4%
- relative growth in counter assay (HEK293FT dCK*-only): -29%
- relative growth recovery (HEK293FT dCK*-IKZF1): -7.03%

SMILES: CSCC1CN(/N=C/c2ccc([N+](=O)[O-])o2)C(=O)O1 (stereo unspecified) [Nifuratel]
- inhibition of IKZF1 HTRF signal [1]: -39.4%
- relative growth in counter assay (HEK293FT dCK*-only): -3.74%
- relative growth recovery (HEK293FT dCK*-IKZF1): -1.79%

SMILES: O=C2[C@]([C@]3=CC(Cl)=CC=C3OC)(F)C1=CC=C(C(F)(F)F)C=C1N2 [flindokalner]
- inhibition of IKZF1 HTRF signal [1]: -26.1%
- relative growth in counter assay (HEK293FT dCK*-only): -5.3%
- relative growth recovery (HEK293FT dCK*-IKZF1): -1.65%

SMILES: Oc1c(I)cc(Cl)c2cccnc12
- inhibition of IKZF1 HTRF signal [1]: -2.15%
- relative growth in counter assay (HEK293FT dCK*-only): -3.3%
- relative growth recovery (HEK293FT dCK*-IKZF1): -3.28%
